Our source for the Potency and outcome values is PubChem BioAssay (Tox21).

Several values for one entry are separate records, joined by “and”; a condition that tells them apart may be missing. Identical values can stand only once. Records with an inconclusive call do not appear. The source holds several records for some structures; these can differ, active in one and inactive in another. Activity calls are given as the source filed them. Unless noted, calls come from the whole dose curve; as a rule, active = well fitted curve in the direction sought with a large enough effect in the repeat runs; inconclusive = weak or mixed curves; inactive = no such curve, though single readings can be large; an effect the other way counts as inactive or inconclusive.

A short description of assay [1]: qHTS assay to test for compound auto fluorescence at 535 nm (green) in HepG2 cells (AID 720675).
The nature of assay [2]: qHTS assay to test for compound auto fluorescence at 590 nm (red) in HEK293 cells (AID 720679). In outline: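 Red autofluorescence, HEK293 cells: 2,000 cells/well; attach 4-5 hr 37C; add 23 nL cpd or DMSO; incubate o/n 37C 5% CO2; read Ex540/Em590; Rose Bengal sodium reference.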
The nature of assay [3]: qHTS assay to test for compound auto fluorescence at 590 nm (red) in HepG2 cell free culture (AID 720684). In outline: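 Rose Bengal sodium served as the reference for red signal. Test compounds were dispensed into serum-containing MEM (10% FBS) without cells, and plates were read at 540/590 nm.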
Assay [4] is described as follows: qHTS assay to test for compound auto fluorescence at 460 nm (blue) in HepG2 cell free culture (AID 720685). In outline:
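Cell-free plates of MEM plus 10% FBS received 23 nL compound or DMSO vehicle; blue-channel (405/460 nm) intensity scored against triamterene as reference fluorophore.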

A short description of assay [5]: qHTS assay to test for compound auto fluorescence at 535 nm (green) in HepG2 cell free culture (AID 720686).
Assay [6] can be described thus: qHTS assay to test for compound auto fluorescence at 460 nm (blue) in HepG2 cells (AID 720687). In outline: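 HepG2 cells in MEM with 10% FBS, attached overnight at 37 C, were exposed to compound or DMSO for 1 hr at 37 C, 5% CO2. Blue fluorescence was read at 405/460 nm, with triamterene as reference fluorophore.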
A short description of assay [7]: qHTS assay to identify small molecule agonists of the RXR signaling pathway - cell viability counter screen (AID 1159529). Note: potency is the fitted concentration of half-maximal effect; nearly all actives have a fitted effect of over 50% in size. In outline: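 RXR-alpha-UAS-bla HEK 293T cells in medium with 2% charcoal-stripped FBS were pre-incubated 5 hr, then compound-treated 16 hr at 37 C. Viability was read by CellTiter-Glo luminescence in the same wells as the beta-lactamase assay, with tetraoctyl ammonium bromide as positive control.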

A short description of assay [8]: qHTS assay to identify small molecule agonists of H2AX - cell viability counter screen (AID 1224847; calls by dose curve; note: potency is the fitted concentration of half-maximal effect; nearly all actives have a fitted effect of over 30% in size). In outline: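 CHO-K1 cells plated overnight at 37C, then exposed 3 h at 37C to compounds at 15 concentrations (0.76% DMSO final). Viability by CellTiter-Glo luminescence after 30 min at room temperature.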
The nature of assay [9]: qHTS RealTime-Glo MT Cell Viability Assay in HEK293 cells - 16 hour (AID 1224872). Note: potency is the fitted concentration of half-maximal effect; nearly all actives have a fitted effect of over 50% in size. In outline: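 Tox21 10K qHTS, HEK293, 600 cells/well, RealTime-Glo reagent co-dispensed with cells; 5 h preincubation, compound by pintool, 37 C, luminescence at 0–40 h.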
Assay [10] can be described thus: qHTS assay to identify small molecule agonists of the androgen receptor (AR) signaling pathway in the presence of an antagonist - cell viability counter screen (AID 1259379). Note: nearly all actives have a fitted effect of over 25% in size. Note: potency is the fitted concentration of half-maximal effect. In outline:
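Viability counter screen: CellTiter-Fluor fluorescence, measured in the same wells as the luciferase read-out. MDA-kb2 cells, 3,000/well, with nilutamide at 3.0uM final and compounds at 15 concentrations, 16 hr at 37C, 0% CO2.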

Assay [11] in a line: qHTS assay to identify small molecule agonists of the estrogen receptor beta (ER-beta) signaling pathway - cell viability counter screen (AID 1259380). Note: potency is the fitted concentration of half-maximal effect; nearly all actives have a fitted effect of over 30% in size. In outline: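 Luminescence read-out (CellTiter-Glo, 30 min, room temp) taken in the same wells as the beta-lactamase reporter assay; ER-beta-UAS-bla HEK293T cells exposed to DMSO-dissolved compounds for 16 hr at 37C in 2% charcoal-stripped FBS medium.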

For assay [12], the target named is Cytochrome P450 3A4 (Homo sapiens) (UniProt P08684). In words: Cytochrome P450 Family 3 Subfamily A Member 4 (CYP3A4) small molecule antagonists: luciferase reporter qHTS assay (AID 1671201). Note: nearly all actives have a fitted effect of over 50% in size. Note: potency is the fitted concentration of half-maximal effect. In outline:
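P450-Glo CYP3A4 luminescent assay: compounds preincubated 10 min at room temperature with enzyme and proluciferin substrate, NADPH regeneration added, 1 h room-temperature reaction, stopped with luciferin detection reagent; luminescence read after 20 min. Ketoconazole positive control.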

Assay [13] in a line: qHTS assay to identify small molecule antagonists of the estrogen related receptor signaling pathway with the pleiotropic PPARgamma coactivator (PGC) from Tox21 10K library - cell viability counter screen (AID 1224840; active = well fitted cell-killing curve with a large enough effect in the repeat runs, not every such curve was filed as active; note: nearly all actives have a fitted effect of over 40% in size; note: potency is the fitted concentration of half-maximal effect). In outline: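 Fluorescence read-out of CellTiter-Fluor viability reagent, added after cells had been exposed to compound in DMSO for 17.5 h at 37 C; 30 min development at 37 C/5% CO2. Cells: PGC/ERR line, 2,000/well.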

Assay [14] is described as follows: qHTS RealTime-Glo MT Cell Viability Assay in HepG2 cells - 8 hour (AID 1224873). Note: nearly all actives have a fitted effect of over 55% in size. In outline:
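HepG2 cells (600/well) mixed with RealTime-Glo MT reagent, settled 5 h at 37 C/5% CO2 before compound addition. Nonlytic NanoLuc luminescence from viable-cell prosubstrate reduction read repeatedly during 40 h treatment at 37 C.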

Assay [15] is described as follows: Human pregnane X receptor (PXR) small molecule agonists, qHTS cell viability counter screen (AID 1346977). Note: nearly all actives have a fitted effect of over 50% in size. Note: potency is the fitted concentration of half-maximal effect. In outline: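 PXR-Luc HepG2 cells (2,000/well, 5% charcoal-stripped FBS) preincubated 5 hr, then exposed to compounds 24 hr at 37 C. Viability read in the same wells by CellTiter-Fluor fluorescence, reagent added at 23 hr, 1 hr incubation.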
Assay [16] can be described thus: qHTS assay to identify small molecule agonists of the hypoxia (HIF-1) signaling pathway - cell viability counter screen (AID 1224844; calls by dose curve; note: nearly all actives have a fitted effect of over 50% in size; note: potency is the fitted concentration of half-maximal effect). In outline:
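CellTiter-Glo luminescence read-out, 30 min RT, taken in the same wells as the beta-lactamase HRE reporter assay; HRE-bla ME-180 cells, 0.5% dialyzed FBS, 17 hr compound treatment at 37C, 5% CO2.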

Assay [17] can be described thus: Caspase-3/7 induction in CHO-K1 cells by small molecules, qHTS cell viability counter screen (AID 1346979). Note: potency is the fitted concentration of half-maximal effect; nearly all actives have a fitted effect of over 35% in size. In outline:
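Wild-type CHO-K1 cells (1,500/well) treated with compound after 5 h plating; after 16 h at 37C, viability read as CellTiter-Fluor fluorescence following 1 h reagent incubation, in the same wells as the caspase read.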

For assay [18], the target named is Nuclear receptor subfamily 1 group I member 3 (Homo sapiens) (UniProt Q14994). In words: qHTS assay to identify small molecule agonists of the constitutive androstane receptor (CAR) signaling pathway (AID 1224839). Note: nearly all actives have a fitted effect of over 15% in size. Note: potency is the fitted concentration of half-maximal effect. In outline:
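HepG2 cells stably co-transfected with hCAR and a CYP2B6-2.2kb luciferase reporter; compounds at 15 concentrations with 0.75 uM PK11195 present. After 24 hr at 37 C, luciferase read by ONE-Glo luminescence.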

The nature of assay [19]: qHTS assay for small molecule agonists of the p53 signaling pathway (AID 651631; calls by dose curve; note: nearly all actives have a fitted effect of over 15% in size; note: potency is the fitted concentration of half-maximal effect). In outline: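 HCT-116 cells carrying a beta-lactamase reporter under p53 response elements were dosed with compound for 16 h at 37 °C. LiveBLAzer B/G FRET substrate was then added for 2 h at room temperature, and fluorescence intensity was read to detect pathway agonism.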
Assay [20] is described as follows: qHTS assay to identify small molecule antagonists of the progesterone receptor (PR) signaling pathway - cell viability counter screen (AID 1346798). Note: nearly all actives have a fitted effect of over 50% in size. Note: potency is the fitted concentration of half-maximal effect. In outline:
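PR-UAS-bla HEK293T cells, 3,000/well in 2% charcoal-stripped FBS medium, dosed with compounds plus R5020 agonist and incubated 16 h at 37C. Viability then measured in the same wells by CellTiter-Glo luminescence after 30 min at RT.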

Cytochrome P450 3A4 (Homo sapiens), sequence (P08684 whole entry, looked up): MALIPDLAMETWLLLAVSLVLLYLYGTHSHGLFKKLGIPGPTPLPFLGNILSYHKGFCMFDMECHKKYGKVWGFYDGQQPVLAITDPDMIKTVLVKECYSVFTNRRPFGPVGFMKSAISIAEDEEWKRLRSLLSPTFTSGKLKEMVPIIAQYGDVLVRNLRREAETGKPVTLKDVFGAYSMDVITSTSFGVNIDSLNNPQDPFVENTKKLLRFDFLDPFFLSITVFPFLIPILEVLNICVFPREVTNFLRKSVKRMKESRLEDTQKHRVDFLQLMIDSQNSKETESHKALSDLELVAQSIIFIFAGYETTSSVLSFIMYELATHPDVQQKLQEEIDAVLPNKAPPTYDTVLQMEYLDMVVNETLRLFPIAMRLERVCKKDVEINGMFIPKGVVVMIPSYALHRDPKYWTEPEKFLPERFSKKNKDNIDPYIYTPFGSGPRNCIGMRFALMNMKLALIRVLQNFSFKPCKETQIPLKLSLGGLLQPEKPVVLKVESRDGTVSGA
Nuclear receptor subfamily 1 group I member 3 (Homo sapiens), sequence (Q14994 whole entry, looked up): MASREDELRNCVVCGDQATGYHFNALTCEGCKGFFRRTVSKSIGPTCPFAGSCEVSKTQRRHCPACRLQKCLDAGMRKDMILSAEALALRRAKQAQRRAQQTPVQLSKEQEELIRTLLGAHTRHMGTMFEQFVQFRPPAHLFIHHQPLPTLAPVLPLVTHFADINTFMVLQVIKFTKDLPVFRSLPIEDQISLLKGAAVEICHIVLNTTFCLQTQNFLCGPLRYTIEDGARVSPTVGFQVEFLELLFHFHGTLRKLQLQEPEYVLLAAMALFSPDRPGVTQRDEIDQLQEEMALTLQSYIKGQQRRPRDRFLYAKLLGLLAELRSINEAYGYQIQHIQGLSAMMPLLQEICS

Regarding `OCC(c1ccc(Cl)cc1)c1ccc(Cl)cc1`, the Potency entry in assay [1], in assay [4], in assay [5], in assay [6], in assay [10] and in assay [12] was “inactive” each time. The molecule was called inactive in assay [2] and in assay [3]. Besides, the Potency was 54.9 µM (active) in assay [7], 89.8 µM (active) in assay [8], 30.9 µM (active) in assay [9] and 54.5 µM (active) in assay [11].

On to `O=C(Nc1ccccc1-c1ccc(Cl)cc1)c1cccnc1Cl`, for which the Potency entry in assay [1], in assay [4], in assay [5], in [6], in assay [13] and in assay [14] was “inactive” each time. The Potency entry in assay [10] and in assay [15] was “inactive” each time. Further, the result in assay [2] and in assay [3] was inactive. In assay [11], the Potency was 14.5 µM (active).

As to `CC1COC(Cn2cncn2)(c2ccc(Oc3ccc(Cl)cc3)cc2Cl)O1` (configuration not stated), the Potency entry in assay [1], in [4], in assay [5], in assay [6] and in assay [16] was “inactive” in each case. Further, the molecule was called inactive in assay [2] and in assay [3]. For the same molecule, the Potency in assay [8] is 101 µM (active); in assay [9], 21.9 µM (active); in assay [10], 48.6 µM (active); in assay [15] it was 21.7 µM (active); in assay [17], 24.3 µM (active); in assay [12], 0.0796 µM (active).

Consider `O=C(c1ccc(Cl)cc1)c1ccc(Cl)cc1`, for which, in assay [18], the Potency result is “inactive”.

Turning to `COc1ccc(C(c2ccc(OC)cc2)C(Cl)(Cl)Cl)cc1`, the Potency in [19] was 30.6 µM (active); in assay [18], 2.42 µM (active); in assay [8] it was 50.2 µM (active); in assay [17], 60.8 µM (active). For the same molecule, the Potency entry in assay [1], in [4], in assay [5], in [6], in assay [13] and in [16] was “inactive” in each case. Also, the Potency entry in assay [12] is “inactive”. Also, the outcome in [2] and in [3] was inactive.

Consider `CC(c1ccccc1)(c1ccc(O)cc1)c1ccc(O)cc1`, for which the Potency was 54.9 µM (active) in assay [16], 54.5 µM (active) in assay [11], 68.6 µM (active) in assay [17] and 25.2 µM (active) in assay [12]. In addition, the Potency result in assay [14] was “inactive”.

For `CN1CSC(=S)N(C)C1`, the Potency entry in assay [19], in assay [1], in assay [4], in [5], in assay [6] and in assay [18] was “inactive” in each case. The Potency entry in [14] and in assay [12] was “inactive” throughout. Moreover, the outcome in assay [2] and in [3] was inactive. For the same molecule, the Potency is 10.9 µM (active) and 8.69 µM (active) in assay [7]; 5.42 µM (active) and 6.09 µM (active) in [13]; 56.4 µM (active) in assay [8]; 15.4 µM (active) in assay [9]; 27.2 µM (active) and inactive in [10]; 4.31 µM (active) and 9.66 µM (active) in [11]. Further, the Potency in assay [20] is 27.2 µM (active) and 21.6 µM (active); in assay [15] it was 5.01 µM (active) and 21.6 µM (active); in [17], 1.36 µM (active) and 7.67 µM (active).

As for `ClC1=C(Cl)[C@]2(Cl)[C@@H]3[C@@H](Cl)[C@H]4O[C@H]4[C@@H]3C1(Cl)C2(Cl)Cl`, the Potency entry in [1], in assay [4], in assay [5], in assay [6], in assay [16] and in assay [10] was “inactive” each time. In addition, the Potency entry in assay [20] is “inactive”. Further, the call in assay [2] and in [3] was inactive. The Potency is 49 µM (active) in assay [7], 113 µM (active) in assay [8] and 54.9 µM (active) in assay [9].

As to `CC(C)(C)c1cc(C(C)(C)C)c(O)c(C(C)(C)C)c1`, in assay [18], the Potency is 8.63 µM (active).
